Drawing on PubChem BioAssay (NCI), this text covers growth for nine compounds.

Some test systems named below: HOP-92 NSCLC; K-562 leukemia; RXF 393 renal; SK-MEL-2 melanoma; SN12C renal; TK-10 renal; A498 renal; RPMI-8226 leukemia; OVCAR-3 ovarian; MDA-MB-435 melanoma; HCC-2998 colon; UACC-257 melanoma; CAKI-1 renal.
Holding throughout (assay): NCI-60 one-dose screen, 48 h (100 = growth as untreated, 0 = no growth, -100 = all killed)
Holding throughout (conditions): 10 µM

Several values for one entry are separate records, joined by “and”; a condition that tells them apart may be missing. Equal values may be shown once. This is part of a sample that, as a whole, favours compounds with a hit. Of some 83,000 tested, about 20% had one in any assay.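 Method: cells in 96-well plates; compound added at one concentration; 48 h incubation; percent growth measured; values under 10 scored active.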 Activity calls are given as the source filed them.

Regarding `CC1=C[C@H]2O[C@@H]3C[C@@H](O)[C@](C)([C@@]2(C)CC1)[C@@]31CO1`, the growth in the assay on HOP-92 NSCLC was 41.3% (inactive); in the assay with K-562 leukemia it was 18.5% (inactive); with RXF 393 renal, 15.3% (inactive); in the assay with SK-MEL-2 melanoma, 22.6% (inactive); in the assay on SN12C renal it was 25.4% (inactive); with TK-10 renal, 52.8% (inactive). Moreover, the growth with A498 renal was 39.2% (inactive); in the assay on RPMI-8226 leukemia it was 29.3% (inactive); in the assay with OVCAR-3 ovarian it was 38.9% (inactive); in the assay with MDA-MB-435 melanoma, 21.1% (inactive); in the assay on HCC-2998 colon it was 18.2% (inactive).
With `COc1cc2c(O[C@@H]3OC[C@H](OC(C)=O)[C@H](OC(C)=O)[C@H]3O)c3c(c(-c4ccc5c(c4)OCO5)c2cc1OC)C(=O)OC3`, the growth with HOP-92 NSCLC was -13.3% (active); with RXF 393 renal it was 54.4% (inactive); in the assay on UACC-257 melanoma, -35.8% (active); in the assay on SK-MEL-2 melanoma it was -31.8% (active); in the assay on TK-10 renal it was 42.3% (inactive); with CAKI-1 renal, 13.8% (inactive). The growth in the assay on A498 renal is 70.6% (inactive); in the assay with RPMI-8226 leukemia, -2.08% (active); with OVCAR-3 ovarian, 59.4% (inactive); with MDA-MB-435 melanoma it was 4.94% (active).
On to `CN(CCF)/N=N/c1nc[nH]c1C(N)=O`, for which the growth in the assay with HOP-92 NSCLC is 77.9% (inactive); in the assay on K-562 leukemia, 22.2% (inactive); in the assay with RXF 393 renal it was 76.6% (inactive); with UACC-257 melanoma it was 53.8% (inactive); in the assay with SK-MEL-2 melanoma, -20.9% (active); in the assay with SN12C renal, 48.4% (inactive). Moreover, the growth was 25.2% (inactive) with TK-10 renal; 14.1% (inactive) with CAKI-1 renal; 87% (inactive) in the assay with A498 renal; 25.5% (inactive) with RPMI-8226 leukemia; 39.6% (inactive) in the assay on MDA-MB-435 melanoma; 38.7% (inactive) in the assay on HCC-2998 colon.
As to `CCCCCCCCCC(=O)N[C@@](C)(CC)C(=O)N1CCC[C@H]1C(=O)N[C@@H](CC(C)C)C(=O)N[C@@](C)(CC)C(=O)N[C@@H](CCC(N)=O)C(=O)N[C@H](CCC(N)=O)C(=O)NC(C)(C)C(=O)NC(C)(C)C(=O)N[C@@H](CCC(N)=O)C(=O)N[C@H](CC(C)C)C(=O)N[C@H](CO)CC(C)C`, the growth was -93.1% (active) and -69.1% (active) in the assay on HOP-92 NSCLC; -15.6% (active) and 21.9% (inactive) with K-562 leukemia; -89.1% (active) and -89.3% (active) in the assay with RXF 393 renal; -88.1% (active) and -80.1% (active) in the assay on UACC-257 melanoma; -90.7% (active) and -86% (active) with SK-MEL-2 melanoma; -86.9% (active) and -98.8% (active) in the assay on SN12C renal. Also, the growth with TK-10 renal was -73.6% (active) and -83.4% (active); with CAKI-1 renal it was -92.4% (active) and -100% (active); with A498 renal, -92.4% (active) and -81.1% (active); in the assay on RPMI-8226 leukemia it was -53.6% (active) and -31.8% (active); in the assay on OVCAR-3 ovarian it was -74.5% (active); in the assay on MDA-MB-435 melanoma, -94% (active) and -97.5% (active). The growth with HCC-2998 colon was -87.4% (active) and -89.4% (active).
Turning to `COc1cc2c(cc1OC)[C@@H]1N(CC2)C(=O)c2ccccc2[C@@]1(C)C(=O)O`, the growth in the assay on HOP-92 NSCLC was 123% (inactive); in the assay with K-562 leukemia, 105% (inactive); in the assay on RXF 393 renal, 127% (inactive); in the assay on UACC-257 melanoma it was 107% (inactive); with SK-MEL-2 melanoma it was 109% (inactive); with SN12C renal, 102% (inactive). Further, the growth with TK-10 renal is 107% (inactive); in the assay on CAKI-1 renal, 101% (inactive); with A498 renal, 89.4% (inactive); with RPMI-8226 leukemia, 110% (inactive); in the assay on OVCAR-3 ovarian, 122% (inactive); with MDA-MB-435 melanoma, 103% (inactive). In addition, the growth in the assay with HCC-2998 colon is 110% (inactive).
As for `CC(=O)O[C@@H]1[C@@H]2O[C@H]2[C@@](C)(O)C(=O)[C@@H](C)C/C=C/[C@H]2[C@@H]3O[C@]3(C)[C@@H](C)C3[C@H](Cc4ccccc4)NC(=O)[C@@]312` (some centres undefined), the growth with HOP-92 NSCLC was -28.8% (active); with K-562 leukemia, 68.8% (inactive); in the assay on RXF 393 renal, 20.3% (inactive); in the assay on SK-MEL-2 melanoma, 72.1% (inactive); in the assay with SN12C renal, 62.6% (inactive); with TK-10 renal, -8.91% (active). The growth in the assay with A498 renal was 3.87% (active); with RPMI-8226 leukemia, 81.8% (inactive); in the assay with OVCAR-3 ovarian it was 54.2% (inactive); in the assay on MDA-MB-435 melanoma, 70.9% (inactive); with HCC-2998 colon, 77.4% (inactive).
In the case of `COC1[C@@H]2C[C@H]3C(C)(C)O[C@@](C/C=C(/C)C(=O)O)(C2=O)[C@]32Oc3c(CC=C(C)C)c4c(c(O)c3C(=O)[C@H]12)C=CC(C)(C)O4` (some centres undefined), the growth in the assay on HOP-92 NSCLC was -36.4% (active); in the assay with K-562 leukemia, 2.55% (active); in the assay with RXF 393 renal it was -81.1% (active); with UACC-257 melanoma, -48.2% (active); in the assay with SK-MEL-2 melanoma, -65.5% (active); with SN12C renal it was -16.7% (active). For the same compound, the growth in the assay on A498 renal was -67.8% (active); in the assay on RPMI-8226 leukemia it was -17% (active); in the assay with OVCAR-3 ovarian, -90.6% (active); in the assay on MDA-MB-435 melanoma, -58.2% (active); with HCC-2998 colon it was -81.9% (active).
On to `CN1C(=O)[C@]23SSC1(C)C(=O)N2[C@H]1Nc2ccccc2C1([C@@]12c4ccccc4N[C@@H]1N1C(=O)C4(C)SS[C@]1(C(=O)N4C)[C@H]2O)[C@@H]3O` (some centres undefined), for which the growth in the assay with K-562 leukemia was 2.18% (active); in the assay with RXF 393 renal, -93.3% (active); in the assay on UACC-257 melanoma it was -96.9% (active); in the assay on SN12C renal it was -96.1% (active); in the assay on TK-10 renal, -95.7% (active); in the assay on CAKI-1 renal, -99.8% (active). The growth was -16.9% (active) with RPMI-8226 leukemia, -94.3% (active) with MDA-MB-435 melanoma and -83.8% (active) in the assay with HCC-2998 colon.
On to `CC1=C(CCC=NNC(N)=O)C2=C(C)C3(CC3)[C@@](C)(O)C(=O)C2=C1`, for which the growth in the assay with K-562 leukemia is 54.7% (inactive); in the assay on RXF 393 renal, -93.6% (active); with UACC-257 melanoma it was -62.1% (active); in the assay on SN12C renal, 1.73% (active); in the assay with TK-10 renal, -9.84% (active); with CAKI-1 renal, 0.975% (active). Also, the growth in the assay on RPMI-8226 leukemia was 59.8% (inactive); with MDA-MB-435 melanoma it was -27.9% (active); in the assay on HCC-2998 colon, -73.2% (active).
